Compounds with a hit are over-represented: about 3.3% of the library has one in this group of screens.
LmPK inh: qHTS Assay for Inhibitors of Leishmania Mexicana Pyruvate Kinase (LmPK); AID 1721, 2009; 290,000 compounds, 0.37% hits; purified LmPK, Kinase-Glo ATP luminescence, 1 h; Potency, µM (series often up to 57.5 µM), most hits filed as inhibitors
Target sequence (Q27686 whole entry, looked up): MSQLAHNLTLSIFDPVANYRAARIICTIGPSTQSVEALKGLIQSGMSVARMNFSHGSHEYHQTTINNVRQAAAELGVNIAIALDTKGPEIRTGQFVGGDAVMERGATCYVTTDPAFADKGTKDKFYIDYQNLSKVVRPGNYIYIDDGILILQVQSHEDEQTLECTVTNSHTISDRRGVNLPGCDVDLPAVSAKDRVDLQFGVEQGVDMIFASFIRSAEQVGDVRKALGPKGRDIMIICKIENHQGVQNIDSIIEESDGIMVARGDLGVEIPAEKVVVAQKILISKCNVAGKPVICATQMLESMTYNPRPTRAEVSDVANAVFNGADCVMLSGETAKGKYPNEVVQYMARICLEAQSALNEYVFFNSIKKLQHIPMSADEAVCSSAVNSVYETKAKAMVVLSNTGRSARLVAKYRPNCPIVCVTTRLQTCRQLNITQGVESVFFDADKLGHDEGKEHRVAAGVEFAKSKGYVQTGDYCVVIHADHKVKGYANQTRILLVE
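In 50 mM imidazole pH 7.2 with 7 mM MgCl2, LmPK (0.1 nM) turned over PEP (0.5 mM) and ADP (0.1 mM) for 1 h at room temperature. Luciferase read-out of ATP.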
Sm TGR inh: qHTS Assay for the Inhibitors of Schistosoma Mansoni Peroxiredoxins; purified TGR, DTNB reduction, TNB absorbance 405 nm; Potency, µM (highest dose often 114 µM), actives largely listed as inhibitors; 360,000 compounds, 3% hits; further: nearly all actives have a fitted effect of over 60% in size
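First, TGR (20 nM dispensed) and NADPH were mixed with compound. Second, a 15 min room-temperature incubation followed. Third, further NADPH and then DTNB were added to start the reaction. Finally, TNB absorbance was monitored kinetically.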
Tb PYK inh: qHTS of Trypanosoma Brucei Inhibitors | pyruvate kinase (Trypanosoma brucei), Q57TT1 | TbPYK enzyme, Kinase-Glo Plus ATP luminescence, 45 min | Potency, µM (top dose mostly 76.8 µM), most hits filed as inhibitors | 410,000 compounds, 0.12% hits; further: nearly all actives have a fitted effect of over 50% in size
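ADP (130 uM final) triggers the TbPYK reaction after compound addition; incubation is 45 min at room temperature. Kinase-Glo Plus is then added and luminescence imaged. Normalized data are fitted to concentration-effect curves.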
RE007 growth inh: qHTS Assay for Inhibitors of the HIV-1 protein Vpr; S. pombe RE007 Vpr strain, BacTiter-Glo ATP luminescence, 24 h; 360,000 compounds, 0.21% hits; Potency, µM (top dose mostly 92.2 µM), usual class: inhibitors; active means well fitted falling curve with a large enough effect; inconclusive means small, poorly fitted or top-dose-only effect; inactive means no such curve, though single readings can be large or run the other way; further: nearly all actives have a fitted effect of over 50% in size
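Fission yeast strain RE007, carrying one chromosomally integrated HIV-1 vpr copy, was seeded at OD 0.01 in PMG+AL medium with 23 nL pinned compound. After 24 h at 30 °C and 99% humidity, viability was read by BacTiter-Glo luminescence.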
Giardia FBPA inh-1: qHTS Assay for Inhibitors of Fructose-1,6-bisphosphate Aldolase from Giardia Lamblia; 290,000 compounds, 0.71% hits; AID 2451, 2010; A8B2U2; purified Giardia FBPA; Potency, µM (top dose mostly 59.6 µM), usual class: inhibitors; further: nearly all actives have a fitted effect of over 55% in size
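40 nM FBPA preincubated 10 min at RT with compound (up to 57.5 uM final), then substrate plus GAPDH/TPI/NAD/arsenate coupling and diaphorase/resazurin added. Fluorescence read after 20 min at RT, 525/598 nm.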
Giardia growth: qHTS Assay for Inhibitors of Fructose-1,6-bisphosphate Aldolase from Giardia Lamblia: Giardia lamblia growth inhibition; shares compounds with Giardia FBPA inh-1; Giardia lamblia trophozoite growth inhibition; Potency, µM (top dose mostly 57.5 µM), most hits filed as inhibitors; 1,500 compounds, 5% hits;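 further: trophozoites exposed to compound for 48 h at 37 °C; nearly all actives have a fitted effect of over 70% in size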
Mammal cell tox: qHTS Assay for Inhibitors of Fructose-1,6-bisphosphate Aldolase from Giardia Lamblia: Mammalian cellular toxicity | 1,500 compounds, 4% hits | AID 2786, 2010 | Potency, µM (top dose mostly 57.5 µM), usual class: inhibitors | shares compounds with Giardia FBPA inh-1 | mammalian cell viability counter-screen, qHTS;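 further: Chinese hamster ovary cells used as mammalian cytotoxicity surrogate; viability measured as cellular ATP by luminescence; compound exposure lasted 48 h before reading; nearly all actives have a fitted effect of over 60% in size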
Giardia FBPA inh-2: qHTS Assay for Inhibitors of Fructose-1,6-bisphosphate Aldolase from Giardia Lamblia: Primary screen confirmation. shares compounds with Giardia FBPA inh-1. purified Giardia aldolase enzyme activity, qHTS. Potency, µM (doses to about 57.5 µM), most hits filed as inhibitors. 1,500 compounds, 5% hits; further: nearly all actives have a fitted effect of over 45% in size
Rabbit FBPA inh: qHTS Assay for Inhibitors of Fructose-1,6-bisphosphate Aldolase from Giardia Lamblia: Rabbit FBPA Selectivity. shares compounds with Giardia FBPA inh-1. Rabbit muscle FBPA enzyme inhibition, selectivity counter-screen. Potency, µM (series often up to 57.5 µM), hits mostly inhibitors. 1,500 compounds, 4% hits. AID 2794, 2010; further: nearly all actives have a fitted effect of over 60% in size
GAPDH counter: qHTS Assay for Inhibitors of Fructose-1,6-bisphosphate Aldolase from Giardia Lamblia: Coupling assay counterscreen confirmation | GAPDH coupling enzyme counterscreen, biochemical, qHTS | shares compounds with Giardia FBPA inh-1 | AID 2795, 2010 | 1,500 compounds, 6% hits | Potency, µM (series often up to 57.5 µM), usual class: inhibitors; further: nearly all actives have a fitted effect of over 55% in size
A number is an active result; n = inactive; u = inconclusive; x = no result shown; [ ] = another dose, or the depositor's remark. Unless noted, the call rests on the fitted dose curve; in most records, active means well fitted curve in the direction sought with a large enough effect; inconclusive means small, poorly fitted or top-dose-only effect, or another doubt; inactive means no such curve, though single readings can be large; an effect the other way counts as inactive or inconclusive.

SMILES | LmPK inh | Sm TGR inh | Tb PYK inh | RE007 growth inh | Giardia FBPA inh-1 | Giardia growth | Mammal cell tox | Giardia FBPA inh-2 | Rabbit FBPA inh | GAPDH counter
CCOC(=O)c1ccc(NC(=S)NC(=O)c2cncc(Br)c2)cc1 | n | u | n | n | n | x | x | x | x | x
ClC1=C(Cl)C2(Cl)C(CBr)CC1(Cl)C2(Cl)Cl (configuration not stated) | x | x | n | x | x | x | x | x | x | x
CCCCCCCC/C=C\C/C=C\C=C\C(O)CCCC(=O)O (configuration not stated) | x | x | x | x | n | x | x | x | x | x
Cn1[nH]c(-c2ccccc2)c(/C=N/O)c1=O | n | n | n | n | 16µM | n[10.4 µM] | n | n | n | n
CC(=O)N1CCN(C(=S)NC(=O)c2ccc(S(=O)(=O)N3CCOCC3)cc2)CC1 | n | n | n | n | 14µM | n[10.4 µM] | n | n | n | n
CC(=O)c1ccccc1NC(=O)CSCc1nc2sc(C)c(C)c2c(=O)[nH]1 | x | n | n | n | x | x | x | x | x | x
O=C(NC(=S)Nc1ccccc1Cl)c1cncc(Br)c1 | n | n | n | n | 6.3µM | u | n | n | n | n
Cc1ccc(S(=O)(=O)N(C)c2ccc(OCC(=O)NCc3ccco3)cc2)cc1 | n | n | x | n[3.69 µM] | n | x | x | x | x | x
CCNC(=S)N/N=C/c1ccc(C(=O)O)cc1 | u | n | n | n | 18µM | n[10.4 µM] | n | n | n | n
O=C(CN1CCN(S(=O)(=O)c2ccc(F)cc2)CC1)c1ccc(O)c(O)c1 | n | 22µM | n | n | 20µM | n | n | n | n | n
O=C(O)CNC(=O)c1ccccc1I | x | x | n | x | n | x | x | x | x | x
COc1ccc(CNC(=O)c2cc(Nc3ccc(C)cc3C)nc3ccccc23)cc1 | x | n | n | x | x | x | x | x | x | x
COc1cc2ccccc2cc1C(=O)NC1CCCCC1 | x | n | n | n | x | x | x | x | x | x
COc1ccccc1OCC#CCNC1CCCCC1C (configuration not stated) | n | x | n | n | 1.58µM | n | n | n | n | n
Cc1ccc(NC(=O)CN(C)CC(=O)Nc2ccccc2Oc2ccccc2)cc1 | n | n | n | n | 13µM | n | n | n | n | n
O=C(Nc1ccccc1C(=O)O)/C(=C/c1ccc([N+](=O)[O-])cc1)NC(=O)c1ccc(Br)o1 | n | u | n | n | 18µM | n | n | n | n | n
CN(CCc1ccccn1)C(=O)Nc1ccc(Cl)cc1 | n | n | n | n | n | x | x | x | x | x
C=CCNC(=S)NNc1nc2sc3c(c2c(=O)[nH]1)CC(C)(C)OC3 | n | n | n | n | 1.26µM | u | n | n | n | n
Cc1ccc(CN(C(=O)COc2ccc([N+](=O)[O-])cc2)c2ccccn2)o1 | x | n | n | x | x | x | x | x | x | x
O=C(OCc1ccc(Cl)c(Cl)c1)c1cnccn1 | n | n | n | n | n | x | x | x | x | x
COc1ccc(NC(=S)NCCCN2CCCC2)cc1Cl | n | n | n | n | 8.9µM | u | 32µM | u | n | u
CC1CN(CCCCN2C(=O)c3ccccc3C2=O)CC(C)O1 (configuration not stated) | n | n | n | n | 22.3µM | u | n | n | n | n
COc1ccc(-c2n[nH]c(=S)n2-c2ccccc2C)cc1OC | u | n | u | n | n | x | x | x | x | x
C=CCc1cc(C)ccc1OCCOCCN1CCN(C)CC1 | n | n | n | n | 16µM | n | n | n | n | n
COc1cccc(OCCOCCNCCO)c1 | n | u | x | x | n | x | x | x | x | x
SMILES | LmPK inh | Sm TGR inh | Tb PYK inh | RE007 growth inh | Giardia FBPA inh-1 | Giardia growth | Mammal cell tox | Giardia FBPA inh-2 | Rabbit FBPA inh | GAPDH counter
COc1ccc(C)cc1NC(=O)COC(=O)c1ccc([N+](=O)[O-])o1 | n | n | n | n | n | x | x | x | x | x
Cc1cc(Cl)c(OCCOCCN2CCN(C)CC2)c(Br)c1 | n | n | n | n | 22µM | n[10.4 µM] | n | n | n | n
CC1(C)CC(Cc2nc(=S)[nH][nH]2)C(=O)O1 (configuration not stated) | n | n | n | n | 6.3µM | n | n | n | n | n
COc1ccc(CN2CCN(CCCCOc3ccc(Cl)cc3)CC2)c(OC)c1OC | n | n | n | n | 18µM | n | n | n | n | n
N#Cc1c(SCC(=O)Nc2ccc(C(F)(F)F)cc2)sc2c(O)cc(=O)[nH]c12 | n | n | n | n | n | x | x | x | x | x
O=C(Nc1nnc(C2=COCCO2)o1)c1ccc(S(=O)(=O)N2CCCCC2)cc1 | n[11.5 µM] | n | n | n | 16µM | u | n | n | n | n
NS(=O)(=O)c1ccc(NC(=O)CSc2nc3c(cnn3-c3ccccn3)c(=O)[nH]2)cc1 | x | n | n | n | x | x | x | x | x | x
CSc1ccc(/C=N\Nc2nncn2N)cc1 | n | n | n | x | u | n | n | 2.31µM | 6.51µM | 3.26µM
COc1cc(C(=O)NC(=S)Nc2ccc(Cl)cn2)cc(OC)c1OC | n | n | n | n | 10µM | n | n | n | n | n
Nc1ccc2nn(-c3cc([N+](=O)[O-])ccc3O)nc2c1 | n | n | n | n | n | x | x | x | x | x
O=C(Nc1nnc(-c2cccs2)o1)c1ccc(S(=O)(=O)N2CCOCC2)cc1 | n | n | n | n | 14µM | n[10.4 µM] | n | n | n | n
Cc1ccc(-c2n[nH]c(=S)n2/N=C/c2c(C)[nH]n(-c3ccccc3)c2=O)cc1 | n[11.5 µM] | n | u | n | 10µM | n | n | u | n | n
COc1ccccc1NC(=O)CN1C(=O)CCS(=O)(=O)c2ccccc21 | n | u | n | n | n | x | x | x | x | x
Cc1cccc(NNC(N)=S)c1 | n | n | n | u | 20µM | n | n | n | n | n

From PubChem BioAssay
